An excerpt weighted towards active compounds, which were near 2.8% of everything screened.
SKKanGAS inh = S. pyogenes SKKanGAS growth inhibitors in kanamycin, primary screen, streptokinase expression inhibitor project, SKKanGAS strain, BacTiter-Glo luminescence | 6 h | inhibition, % at 7.5 µM | 300,000 tested, 1.3% active;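 active = mean replicate score, as percent of positive control median, at least 50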;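 also: strain carries kanamycin resistance gene driven by streptokinase promoter and grows in 40 µg/ml kanamycin; loss of luminescence reflects streptokinase promoter inhibition or plain growth inhibition; 0% = median of DMSO wells and 100% = positive control at its reference dose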
PP5 inh = PP5 phosphatase inhibitors, primary screen, biochemical, fluorescence; Serine/threonine-protein phosphatase 5 (Homo sapiens), P53041; purified PP5c, OMFP substrate fluorescence; inhibition, % at 6.7 µM; 320,000 tested, 0.18% active; AID 1987, 2009;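 active = inhibition above the campaign's mean inhibition across all tested compounds plus 3 SD, cut at about 9.5% in these data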;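 also: 0% = DMSO only and 100% = 100 µM cantharidin control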
IDE inh = human IDE inhibitors in live cells, primary screen, fluorescence polarization, HEK cells, FAbetaB substrate. 320,000 tested, 0.41% active. Insulin-degrading enzyme (Homo sapiens), P14735. FAbetaB cleavage. inhibition, % at 5.59 µM;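 active = percent inhibition above the average of all tested compounds plus 3 SD, set per screening campaign, cut at about 16% in these data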;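 also: IDE supplied by intact live HEK cells; FP after avidin binding of uncleaved biotin substrate so inhibition keeps polarization high; 0% = DMSO wells and 100% = 60 µM reference IDE inhibitor Ii1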
Granule exo inh = LAMP-1 surface exposure blockers, TALL-104 cells – cell-based, flow cytometry, MLPCN library, primary screen; TALL-104 LAMP-1 surface exposure; cells stimulated with thapsigargin and PMA; inhibition, % at 10 µM; 360,000 tested, 0.66% active; AID 651702, 2012;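 active = inhibition above about 55%, limit read from the data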
IDE cell activ = human IDE activators in live cells, primary screen, fluorescence polarization, HEK cells, FAbeta-B substrate. Insulin-degrading enzyme (Homo sapiens), P14735. activation, % at 5.96 µM. FAbeta-B cleavage; 0% vehicle, 100% cell-free pure enzyme wells. 340,000 tested, 0.073% active;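 active = activation above the mean of all tested compounds plus 3 SD, set per screening campaign, cut at about 17% in these data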
PP1 inh = PP1-alpha phosphatase inhibitors, primary screen, counter-screen for PP5 inhibitor project, biochemical, fluorescence, OMFP substrate, single point; Serine/threonine-protein phosphatase PP1-alpha catalytic subunit (Homo sapiens), P62136; purified PP1alpha; inhibition, % at 6.7 µM; 320,000 tested, 0.9% active; AID 2235, 2010;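 active = inhibition above the mean inhibition of all tested compounds plus 3 SD, computed separately for each screening campaign, cut at about 15% in these data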
Target sequence (P62136 whole entry, looked up): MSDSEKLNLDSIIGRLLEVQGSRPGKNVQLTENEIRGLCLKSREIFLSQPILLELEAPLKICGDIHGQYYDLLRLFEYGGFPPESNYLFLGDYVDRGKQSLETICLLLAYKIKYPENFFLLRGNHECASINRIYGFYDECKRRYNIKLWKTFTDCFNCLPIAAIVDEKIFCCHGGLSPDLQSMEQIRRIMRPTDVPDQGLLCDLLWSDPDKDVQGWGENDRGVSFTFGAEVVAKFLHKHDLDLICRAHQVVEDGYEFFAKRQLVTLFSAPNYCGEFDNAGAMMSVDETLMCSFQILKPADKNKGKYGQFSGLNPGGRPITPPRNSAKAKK
Numbers without * were called inactive; ? = inconclusive; . = not tested or not shown.

SMILES | SKKanGAS inh | PP5 inh | IDE inh | Granule exo inh | IDE cell activ | PP1 inh
CCCc1nc2ccccc2c(=O)n1NC(=O)c1c(O)c2cccc3c2n(c1=O)CCC3 | 73.0* | -1.6 | 1.3 | -5.3 | -1.3 | 0.3
Cn1nnnc1SCC1=C(C(=O)O)N2C(=O)C(NC(=O)Cn3nc(C(F)F)cc3C3CC3)C2SC1 (centres undefined) | 104.0* | -0.5 | 0.8 | -6.2 | 1.6 | -1.5
Cc1ccc(C2(c3ccc(C)cc3)CC2C(=O)Nc2ccc([N+](=O)[O-])cc2O)cc1 (centres undefined) | 105.4* | 2.1 | -3.6 | 31.6 | 5.2 | 11.2
COc1cccc(C2C(C(=O)c3cc4cccc(OC)c4o3)=C(O)C(=O)N2c2cc(C)on2)c1OC (centres undefined) | 6.0 | 4.0 | 3.6 | -2.6 | 6.6 | 11.4
O=c1[nH]c2ccc(Cl)cc2c(-c2ccccc2)c1N1CCOCC1 | -8.2 | 3.7 | 0.1 | -2.2 | 9.3 | 1.3
O=C(NC(NC(=S)Nc1ccc(Cl)cc1Cl)C(Cl)(Cl)Cl)c1cccc([N+](=O)[O-])c1 (centres undefined) | 106.2* | 3.2 | -3.0 | -0.9 | 3.8 | 15.4*
Cc1ccc([C@H]2C(C(=O)O)=CC[C@@H](c3ccc(C(C)C)cc3)N2S(=O)(=O)c2ccc(C)cc2)cc1 | . | . | 1.4 | 0.7 | 2.6 | .
COCc1cc(=O)[nH]c(/N=C(\N)Nc2cccc(Cl)c2)n1 | 8.2 | -0.6 | 4.7 | 0.8 | . | -0.2
Cc1ccc(CN2CC(C(=O)Nc3nnc(SCc4c(Cl)cccc4Cl)s3)CC2=O)cc1 (centres undefined) | 79.3* | 4.3 | 3.4 | 13.2 | 4.3 | 16.2*
CCN1/C(=C/C=C/c2oc3ccc(-c4ccccc4)cc3[n+]2CC)Oc2ccc(-c3ccccc3)cc21 | 92.6* | -49.0 | -9.1 | 28.6 | 2.1 | 10.6
Cc1cc(=O)oc2cc(OC(=O)c3ccccc3)ccc12 | 0.3 | 2.8 | 2.8 | 1.6 | 4.4 | 1.4
O=C(Nc1ccc2c(c1)OCCO2)c1cccc(Cl)c1 | 0.5 | 2.4 | 1.4 | -10.1 | 5.0 | -3.4
c1ccc(N2CC3COc4ccccc4C3=N2)cc1 (centres undefined) | . | . | . | -7.1 | 1.4 | .
O=C(CSc1nnc(-c2ccc3c(c2)OCO3)o1)Nc1ncc(Cl)cc1Cl | 6.8 | 0.7 | 2.6 | -2.3 | -0.6 | -0.7
COc1ccc(-c2nc(-c3ccc(NC(=O)c4ccncc4)cc3)no2)cc1OC | 54.6* | 3.9 | 6.5 | -3.4 | 1.1 | -2.0
CCC(=O)NC(c1cccs1)c1ccc2cccnc2c1O (centres undefined) | 41.3 | 1.1 | -3.5 | 5.9 | 3.2 | 1.2
Cc1ccc(NC(=S)N(CCCN(C)C)Cc2cc3cc4c(cc3[nH]c2=O)OCO4)c(C)c1 | 13.4 | -0.4 | 5.6 | -1.3 | 1.6 | -1.9
COc1cccc(COC(=O)c2sc3nc4n(c(=O)c3c2C)CCC4)c1OC | 93.2* | -1.7 | 6.0 | -5.3 | 2.6 | -1.1
O=c1c2c(nc3c(-c4cccc5ccccc45)c[nH]n13)CCC2 | 16.1 | -1.6 | 6.5 | 2.1 | -1.2 | 16.9*
O=C(CN1C(=O)CCC1=O)c1ccc(-c2ccccc2)cc1 | -3.6 | -0.1 | 5.4 | -1.8 | -5.8 | -7.5
NC(=O)[C@H](Cc1cc2ccccc2s1)NC(=O)[C@@H]1CC2(CC(c3cccc(NC(=O)[C@@H]4CCC(=O)N4)c3)=NO2)CN1C(=O)c1ccccc1 (some centres undefined) | 7.8 | -0.3 | -0.3 | 7.8 | -4.7 | 1.2
O=C(CNc1ccc2c(c1)OCO2)N/N=C\c1cn(Cc2ccccc2)c2ccccc12 | 6.1 | 3.8 | 1.2 | -6.2 | -2.1 | 17.4*
COc1ccc(/C=C/c2nc(-c3ccccc3O)n[nH]2)cc1OC | -2.5 | 4.9 | 0.5 | 64.6* | 0.5 | 1.1
NNC(=O)c1ccc(CSc2n[nH]c(=O)[nH]c2=O)cc1 | -12.3 | -0.7 | -5.7 | -0.1 | 4.6 | 16.0*
Cc1ccc(Cn2c(=O)n(Cc3ccco3)c(=O)c3ccccc32)cc1 | 55.5* | 1.1 | 1.2 | 1.7 | -2.2 | -1.3
SMILES | SKKanGAS inh | PP5 inh | IDE inh | Granule exo inh | IDE cell activ | PP1 inh
O=C1C=C(NCc2ccccc2)c2ccccc2C1=O | 28.8 | . | . | 82.5* | -1.6 | .
Cc1ccc(-c2nc(NCc3ccco3)c3ccccc3n2)cc1 | 5.2 | 6.1 | -0.4 | 9.1 | -0.8 | 3.2
CCCn1c(=O)c(C(=O)NNC(=O)Cc2ccccc2)c(O)c2ccccc21 | 36.3 | 4.0 | 5.8 | -2.0 | 4.0 | -0.6
COc1ccc2ncc(S(=O)(=O)c3ccccc3)c(N3CCC4(CC3)OCCO4)c2c1 | -0.6 | 2.3 | 4.3 | 7.5 | 2.0 | 1.1
CC(C)c1ccc(NC(=O)CN2C(=O)NC(C)(C3CC3)C2=O)cc1 (centres undefined) | . | 0.0 | -0.3 | 2.7 | 1.8 | -3.0
O=S1(=O)C=C(SCCN2CCCCC2)c2ccccc21 | -10.3 | -2.3 | -2.0 | 63.1* | 0.3 | -0.7
COc1cc(/C=C/c2ccc3cccc(O)c3n2)ccc1O | 87.7* | 1.6 | 5.5 | -7.7 | -5.6 | 11.8
COC(=O)N/N=C/c1cc(Br)ccc1O | -5.3 | -2.0 | -1.0 | 1.1 | 4.9 | -3.3
CC(C)C(=O)NC(c1ccco1)c1ccc2cccnc2c1O (centres undefined) | 86.9* | -0.4 | 1.8 | 3.9 | 7.8 | 1.0
CNC(=O)COc1ccc(Nc2nnc(-c3ccc(C)c(S(N)(=O)=O)c3)c3ccccc23)cc1 | -2.1 | 2.7 | 4.5 | -8.7 | 1.0 | 3.0
CC(OC(=O)CC1CC2CCC1C2)C(=O)Nc1cccc(S(=O)(=O)N2CCOCC2)c1 (centres undefined) | -11.5 | 4.7 | 6.8 | 3.4 | 17.7* | 2.4
COC(=O)c1c(NC(=O)c2ccccc2C(=O)O)sc2c1CCCC2 | . | . | . | -8.8 | . | .
Cc1nc(COC(=O)c2cc(O)c3ccccc3c2O)cs1 | 11.6 | . | . | 64.4* | 0.7 | .
COc1ccc(NC(=O)C(OC(=O)c2cnc(C)cn2)c2ccccc2)cc1Cl (centres undefined) | 50.7* | 2.6 | -1.0 | 6.3 | 5.1 | -6.8
CC1(C)N=C(N)NC(Nc2ccccc2)=N1 | 63.6* | 0.3 | 1.3 | 5.5 | 3.2 | 0.7
COc1ccccc1-c1nnc(Nc2nc3c(OC)cccc3s2)o1 | 91.4* | -1.4 | 13.7 | -0.9 | -16.2 | 4.3
COC(=O)c1ccc(C2Nc3ccc(/C(C)=N/NC(=O)C(OC)c4ccccc4)cc3C3C=CCC32)cc1 (centres undefined) | 7.6 | 3.2 | -1.9 | -6.7 | 10.6 | 20.6*
Cc1ccc(C)c(S(=O)(=O)N2CCCOC2CNC(=O)C(=O)NCCc2ccccc2)c1 (centres undefined) | 4.6 | -0.7 | 5.4 | -4.6 | -1.0 | -2.4
Cc1nnc(Sc2cc(NCCCO)c([N+](=O)[O-])c3nonc23)s1 | ? | . | . | 11.1 | -13.6 | .
CC(C)(C)c1ccc(-c2cc(-c3ccccc3O)[nH]n2)cc1 | 104.2* | 3.1 | 4.2 | 0.4 | 9.5 | 1.2
Cc1nn(-c2ccccc2)c(C)c1-c1nnc(-c2c(C)nn(-c3ccccc3)c2C)o1 | 57.0* | 1.7 | 4.4 | -7.3 | 0.0 | -2.4
COc1ccc(N(CC(=O)NCc2cccs2)S(=O)(=O)c2ccc(C(C)=O)cc2)cc1 | . | . | . | 5.8 | . | .
Cc1ccc(C2=CC(c3ccccc3)n3ncnc3N2)cc1 (centres undefined) | 2.6 | -1.0 | 6.7 | 67.9* | -1.0 | -0.2
